KCNQ2 block: KCNQ2 (rat) channel inhibition; AID 2156; 1.1% of 310,000 active; B-score at 10 µM; CHO-K1 KCNQ2, FluxOR thallium flux, 20 min; hits give low values;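 active means fluorescence ratio B-score at most minus 3 library SDs, with starting brightness B-score within 2 library SDs, cut at about -5.5 in these data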
Target sequence (O88943 whole entry, looked up): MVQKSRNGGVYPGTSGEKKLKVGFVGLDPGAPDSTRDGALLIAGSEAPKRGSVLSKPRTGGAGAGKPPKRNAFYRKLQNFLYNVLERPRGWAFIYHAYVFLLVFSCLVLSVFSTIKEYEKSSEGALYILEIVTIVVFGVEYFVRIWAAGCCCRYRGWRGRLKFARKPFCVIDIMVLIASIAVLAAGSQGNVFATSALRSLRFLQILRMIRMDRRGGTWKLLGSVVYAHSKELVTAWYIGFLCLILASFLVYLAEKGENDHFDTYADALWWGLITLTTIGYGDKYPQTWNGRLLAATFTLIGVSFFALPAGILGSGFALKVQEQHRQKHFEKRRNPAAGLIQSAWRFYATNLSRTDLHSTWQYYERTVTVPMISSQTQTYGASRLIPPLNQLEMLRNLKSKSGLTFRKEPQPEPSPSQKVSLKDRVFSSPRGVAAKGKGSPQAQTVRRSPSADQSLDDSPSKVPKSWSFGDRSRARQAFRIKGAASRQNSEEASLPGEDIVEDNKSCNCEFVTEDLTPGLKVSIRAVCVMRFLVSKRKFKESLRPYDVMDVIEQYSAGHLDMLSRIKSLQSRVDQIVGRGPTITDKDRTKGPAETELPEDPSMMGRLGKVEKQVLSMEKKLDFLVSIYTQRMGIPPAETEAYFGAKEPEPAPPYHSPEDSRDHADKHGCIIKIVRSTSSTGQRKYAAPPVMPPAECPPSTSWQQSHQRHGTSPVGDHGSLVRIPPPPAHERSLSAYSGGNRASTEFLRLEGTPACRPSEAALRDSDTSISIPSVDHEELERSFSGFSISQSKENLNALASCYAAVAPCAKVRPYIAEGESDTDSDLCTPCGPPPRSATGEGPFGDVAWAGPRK
KCNQ2 enhance: enhances the rat KCNQ2 potassium channel. 0.54% of 310,000 active. O88943. CHO-K1 KCNQ2, FluxOR thallium flux fluorescence; hits give high values. B-score at 10 µM;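 active means fluorescence ratio B-score at least 3 SD of library B-scores, with initial fluorescence B-score within 3 of them, cut at about 5.3 in these data; same plate scores as AID 2156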;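 further: B-score of peak minus minimum over baseline fluorescence ratio after K+ and Tl+ stimulus; positive B-score means potentiation of KCNQ2 with more thallium influx and brighter signal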
Kir21 confirm: confirmation of mouse Kir2.1 potassium channel inhibitors | shares compounds with KCNQ2 enhance | Kir2.1-expressing cells, FluxOR thallium flux fluorescence; hits give low values | Tl flux remaining, % of negative control (hits give low values), % at 10 µM | 41% of 2,300 active;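 active means Primary-screen hit whose thallium flux fell at least 3 control SD below untreated wells in both duplicates, with normal baseline fluorescence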;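 further: 0% = blank wells without stimulus and 100% = stimulated no-compound controls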
HEK293 Tl flux: counter-screen for Kir2.1 inhibitors: effect in parental HEK293 cells; shares compounds with KCNQ2 enhance; FluxOR thallium flux fluorescence; 0% = unstimulated blank wells; FluxOR signal as % of negative control (100 = no effect), % at 10 µM; 19% of 2,300 active; AID 2105;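 active means dye signal at least 3 control SD above or below untreated wells in both duplicates, raw fluorescence within 3, either direction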;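 further: percent is based on the flux ratio of peak minus minimum fluorescence over baseline F0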
CHO-K1 Tl ctr: alters thallium flux in parental CHO-K1 cells, KCNQ2 counter-screen; shares compounds with KCNQ2 enhance; FluxOR thallium flux fluorescence; zero = vehicle mean+3SD, 100% = vehicle-minus-blank window; activity increase over 3SD of controls, % at 10 µM; 43% of 1,200 active; AID 2282;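 active means signal rise of at least 3 SD above the untreated control mean, in both duplicate wells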;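 further: counter screen of KCNQ2 potentiator hits so any rise reflects channel-independent effects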
KCNQ1 pot spec: tests whether KCNQ2 potentiators also act on human KCNQ1; shares compounds with KCNQ2 enhance; CHO KCNQ1 stable, FluxOR thallium flux fluorescence; beyond 3SD, as % of vehicle-control signal; activation over 3SD threshold, % at 10 µM; 28% of 1,200 active;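 active means fluorescence ratio rise of at least 3 SD of vehicle wells above their mean, in both replicate wells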;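 further: 0% = vehicle mean plus 3 SD and 100% = vehicle minus unstimulated blank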
KCNQ2 pot confirm: confirmation of rat KCNQ2 potassium channel potentiators; potentiation, less the hit threshold, % at 10 µM; CHO-KCNQ2 cells, FluxOR thallium flux fluorescence; 68% of 1,200 active; shares compounds with KCNQ2 enhance;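 active means fluorescence ratio rising 3 SD or more over the vehicle control mean in both replicates, plus primary screen hit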;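 further: peak minus minimum thallium fluorescence divided by baseline after K/Tl stimulus; 0% = vehicle mean plus 3 SD and 100% = vehicle minus unstimulated blank difference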
Kir2-1 sel: tests whether KCNQ2 potentiators also affect mouse Kir2.1; shares compounds with KCNQ2 enhance; HEK293 Kir2.1, FluxOR thallium flux fluorescence; activity over 3SD threshold, % at 10 µM; 2% of 1,200 active; AID 2345;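 active means fluorescence ratio rise of at least 3 SD above the vehicle-control mean, seen in both replicates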;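 further: 0% = vehicle mean plus 3 SD and 100% = vehicle minus no-stimulus blank window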
KCNQ2 W236L pot: KCNQ2 potentiators acting on retigabine-insensitive rat KCNQ2 W236L mutant | AID 2558 | current increase over 3SD of negative controls (%), hits give high values, % at 25 µM | shares compounds with KCNQ2 enhance | 10% of 940 active | CHO KCNQ2-W236L, automated patch clamp current;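 active means current increase at least 3 SD of the untreated controls above them in both duplicate recordings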
Numbers without * were called inactive; i = inactive; . = not tested or not shown. Rows were chosen to be rich in hits. Some 1.6% of all compounds tested hit in one or more screens of this group.

SMILES	KCNQ2 block	KCNQ2 enhance	Kir21 confirm	HEK293 Tl flux	others
CC12CCC(C(=O)Nc3ccc(Cl)cc3)([C@H](Br)C1=O)C2(C)C (some centres not stated)	i	.	.	.
C=CCN(C)CC/C=C1\c2ccccc2CSc2ccccc21	i	.	.	.
O=C(N=C1SC2CS(=O)(=O)CC2N1c1ccc(Br)cc1)C1CCCO1 (configuration not stated)	i	0.09	.	.
Cc1ccc(OCC(=O)N2CCN(S(C)(=O)=O)CC2)cc1	i	1.17	.	.
COCC(=O)Nc1ccc(C)c(Cl)c1	i	2.11	.	.
Cc1ccc(-c2nnc(N3CCC(C)CC3)c3ccccc23)cc1	i	.	.	.
Cc1ccc(N=C(NO)c2cnccc2C(F)(F)F)c(C)c1	i	7.43*	i	i	CHO-K1 Tl ctr=-1.5;KCNQ1 pot spec=-13.8;KCNQ2 pot confirm=-26.5;Kir2-1 sel=-39.1
Cc1ccnc(NS(=O)(=O)c2cc(-c3cc(C)no3)ccc2C(C)C)c1	i	0.21	.	.
Cc1nc(NCCc2cnc[nH]2)c2oc3ccccc3c2n1	i	0.94	.	.
Cc1ccc(/C=N\NC(=O)CCc2n[nH]c(=O)[nH]c2=O)o1	i	0.62	.	.
Cc1ccc(S(=O)(=O)N(C)c2nc3ccccc3[nH]c2=S)cc1	i	5.57*	i	154.0%*	CHO-K1 Tl ctr=-26.0;KCNQ1 pot spec=-6.3;KCNQ2 pot confirm=-3.3;Kir2-1 sel=-34.7
CN(C)S(=O)(=O)c1cccc(C(=O)Nc2ccccc2Cl)c1	i	0.02	.	.
COc1ccc(C(=O)Nc2nc(CC(=O)NCCc3ccccc3)cs2)cc1	i	.	.	.
CCC(C)c1ccccc1OCCCCN1CCCC1 (configuration not stated)	i	1.29	.	.
Cc1cc(C)c(S(=O)(=O)N2CCC(C(=O)NCc3ccc(Cl)cc3Cl)CC2)c(C)c1	i	6.04*	i	i	CHO-K1 Tl ctr=-4.7;KCNQ1 pot spec=-51.5;KCNQ2 pot confirm=-2.5;Kir2-1 sel=-35.9
CCOC(=O)Cc1csc(NC(=S)NC(=O)CC(C)C)n1	i	.	.	.
FC(F)(F)c1cnc(Oc2ccccc2-c2nnco2)c(Cl)c1	i	7.44*	i	i	CHO-K1 Tl ctr=-6.4;KCNQ1 pot spec=-1.4;KCNQ2 pot confirm=52.7*;Kir2-1 sel=-32.8;KCNQ2 W236L pot=i
Clc1cccc(CSc2nnc(-c3sccc3-n3cccc3)o2)c1	i	.	.	.
C=CCN(c1ccccc1)S(=O)(=O)c1cccc(C(=O)OCC(=O)NCCOC)c1	i	1.29	.	.
NC(=O)SCC(=O)Nc1ccc(Cl)cc1	i	6*	i	i	CHO-K1 Tl ctr=-10.3;KCNQ1 pot spec=19.8*;KCNQ2 pot confirm=19.5*;Kir2-1 sel=-39.9;KCNQ2 W236L pot=i
Cc1ccc(NS(=O)(=O)c2ccc3[nH]c(=O)[nH]c3c2)c(C)c1	i	.	.	.
OC1CCCN(Cc2ccc3ccc4cccc5ccc2c3c45)C1 (configuration not stated)	i	.	48.0%*	i
CC(CCc1ccccc1)NC(=O)CC(C)c1ccccc1 (configuration not stated)	i	.	55.5%*	i
Cc1ccc(OCCCSc2ncccn2)cc1C	i	.	.	.
CCCCn1nc(C(=O)N2CCN(S(=O)(=O)c3ccccc3)CC2)c2ccccc2c1=O	i	0.38	.	.
SMILES	KCNQ2 block	KCNQ2 enhance	Kir21 confirm	HEK293 Tl flux	others
COc1ccc(CN2CCCC(C(=O)c3cccc(C(F)(F)F)c3)C2)cc1O (configuration not stated)	i	.	39.5%*	i
OC(COc1ccc2cc(Br)ccc2c1)CN1CCCC1 (configuration not stated)	i	.	38.5%*	i
Cn1nnc2c[n+](CC(=O)c3ccc4ccccc4c3)cc(Br)c21	i	.	.	.
Cc1cccc(S(=O)(=O)N2CCCc3ccccc32)c1	i	.	i	i
CC(C)NC(=O)Nc1n[nH]c(Nc2ccc(Cl)cc2)n1	i	5.61*	i	i	CHO-K1 Tl ctr=9.6*;KCNQ1 pot spec=-20.9;KCNQ2 pot confirm=-3.8;Kir2-1 sel=-27.1;KCNQ2 W236L pot=i
CCn1c(=O)c(C(=O)Nc2ccccc2S(N)(=O)=O)c(O)c2ccccc21	i	8.03*	i	i	CHO-K1 Tl ctr=52.8*;KCNQ1 pot spec=-10.7;KCNQ2 pot confirm=10.9*;Kir2-1 sel=-41.0;KCNQ2 W236L pot=i
Clc1ccc(CSc2nnnn2-c2ccc3c(c2)OCO3)c(Cl)c1	i	.	.	.
OC(CNCc1ccccn1)c1ccccc1 (configuration not stated)	i	0.24	.	.
Cc1cc2nnc(SCC(=O)Nc3cccc(S(=O)(=O)N4CCOCC4)c3)n2c2ccccc12	i	.	.	.
CC1=NOC(=O)/C1=C\c1ccc(-c2ccc(Br)cc2C(=O)O)o1	i	1.18	.	.
Cn1c(C(=O)NCCc2c[nH]c3ccccc23)cc2sccc21	i	.	.	.
COc1cc(C)c(C(=O)Oc2cc(C)c(C(=O)O)c(O)c2)c(O)c1	i	7.01*	i	i	CHO-K1 Tl ctr=45.2*;KCNQ1 pot spec=-11.4;KCNQ2 pot confirm=13.9*;Kir2-1 sel=-22.3;KCNQ2 W236L pot=21.3%*
Oc1c(N=Nc2ccccn2)ccc2ccccc12	i	5.87*	i	i	CHO-K1 Tl ctr=90.7*;KCNQ1 pot spec=-14.3;KCNQ2 pot confirm=27.9*;Kir2-1 sel=-39.0;KCNQ2 W236L pot=i
COC(=O)c1c(NS(=O)(=O)c2ccc3ccccc3c2)sc2c1CCCC2	i	6.43*	i	i	CHO-K1 Tl ctr=-4.5;KCNQ1 pot spec=-10.8;KCNQ2 pot confirm=-17.4;Kir2-1 sel=-35.6
CCOc1cc(N2CCOCC2)c(OCC)cc1NC(=O)COC(=O)CCOc1ccc(C(C)(C)C)cc1	i	10.6*	i	i	CHO-K1 Tl ctr=3.1*;KCNQ1 pot spec=-23.5;KCNQ2 pot confirm=-11.8;Kir2-1 sel=-13.9;KCNQ2 W236L pot=i
Clc1ccc(CNC2CCN(Cc3ccccc3)CC2)cc1	i	.	28.0%*	i
COCC(C)NC(C(=O)Nc1cccc(C(C)=O)c1)c1ccccc1 (configuration not stated)	i	0.75	.	.
COc1ccc(-c2nc[nH]c2[N+](=O)[O-])cc1	i	1.29	.	.
O=C(Cc1ccccc1[N+](=O)[O-])N1CCc2ccccc2C1	i	.	.	.
Cc1ccc(C(=O)CC(=O)c2cc(Cl)ccc2O)cc1	i	5.96*	i	i	CHO-K1 Tl ctr=-18.2;KCNQ1 pot spec=-30.3;KCNQ2 pot confirm=27.0*;Kir2-1 sel=-38.5;KCNQ2 W236L pot=i
O=C(c1c[nH]c(C(=O)C(Cl)(Cl)Cl)c1)c1ccc(F)cc1F	i	.	.	.
COC(=O)c1ccc(NC(=O)CCN2C(=O)CSC2=O)cc1	i	.	.	.
CCOC(=O)Cn1c(S(=O)(=O)Cc2ccccc2)nc2ccccc21	i	0.3	.	.
Cc1ccc(S(=O)(=O)/N=C/c2cc(Br)ccc2O)cc1	i	4.31	.	.
N#C/C(=C/c1ccc(N2CCCCCC2)o1)c1cccc(F)c1	i	.	.	.
CC(=O)c1ccc(NC(=O)c2ccc(CSc3ccccc3)o2)cc1	i	1.07	.	.
O=C(NCCc1csc(-c2ccc(C(F)(F)F)cc2)n1)c1cccs1	i	.	.	.
CCN(CC)CCOC(=O)C(Cc1ccco1)Cc1cccc2ccccc12 (configuration not stated)	i	.	36.5%*	i
